CHO-K1 Ca antag – M1 antagonist counterscreen hit in parental CHO-K1 cells | inhibition, % at 3 µM | 360,000 compounds, 0.6% hits | ATP-induced calcium, Fluo-8 fluorescence;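 active = inhibition above a per-plate cutoff, the plate's mean sample inhibition plus 3 SD, cut at about 24% in these data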
CHO-K1 Ca ag – counter-screen for M1 agonists: effect in parental CHO-K1 cells; Fluo-8 calcium fluorescence; scaled to maximal ATP response, vehicle zero; activation, % at 3 µM; 360,000 compounds, 0.48% hits; in the data active = activation above about 15%;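 also: untransfected CHO-K1 host cells lacking M1 receptor as counterscreen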
M1 antag – human M1 muscarinic receptor antagonists, primary screen, CHO-K1 cells, Fluo-8 calcium fluorescence, 1536-well; Muscarinic acetylcholine receptor M1 (Homo sapiens), P11229; CHO-K1 hM1, ACh EC80 antagonist; inhibition, % at 3 µM; 360,000 compounds, 1.3% hits;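 active = percent inhibition above its own plate's cutoff, namely the mean of that plate's compound wells plus 3 SD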;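 also: peak over basal fluorescence ratio during 140 s after agonist addition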
Target sequence (P11229 whole entry, looked up): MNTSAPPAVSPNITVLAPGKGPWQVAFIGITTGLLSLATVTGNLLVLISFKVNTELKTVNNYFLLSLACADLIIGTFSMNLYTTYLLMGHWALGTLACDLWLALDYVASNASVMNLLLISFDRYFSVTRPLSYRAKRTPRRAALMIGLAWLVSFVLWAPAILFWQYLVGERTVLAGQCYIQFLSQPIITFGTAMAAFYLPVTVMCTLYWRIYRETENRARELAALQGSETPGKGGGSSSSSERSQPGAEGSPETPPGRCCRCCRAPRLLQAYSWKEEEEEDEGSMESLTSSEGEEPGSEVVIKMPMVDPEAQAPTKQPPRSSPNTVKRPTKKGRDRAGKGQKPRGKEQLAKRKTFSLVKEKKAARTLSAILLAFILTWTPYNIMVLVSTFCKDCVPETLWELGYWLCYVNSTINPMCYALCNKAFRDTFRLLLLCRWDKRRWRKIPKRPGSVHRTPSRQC
CHO-K1 Ca PAM – nonselective calcium activators in parental CHO-K1 cells, primary screen, counter-screen for M1 PAM project, cell-based, Fluo-8 calcium fluorescence, full deck, 1536-well; 360,000 compounds, 0.02% hits; AID 602247, 2012; activation, % at 3 µM; ATP EC20; 0% at ATP EC20, 100% at ATP max;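 active = activation above the run cutoff, the mean activation of all test compounds plus 3 SD, cut at about 40% in these data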;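 also: peak over basal fluorescence ratio in a 140 s read after ATP addition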
CHRM1 agonist – human M1 muscarinic receptor agonists, primary screen, Fluo-8 calcium fluorescence, CHO-K1 cells, HTS. 360,000 compounds, 0.33% hits. Muscarinic acetylcholine receptor M1 (Homo sapiens), P11229. CHO-K1 hM1, agonist mode; 0% DMSO, 100% acetylcholine EC100. activation, % at 3 µM. AID 588814, 2011;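 active = activation above the run's mean compound activation plus 3 SD, cut at about 16% in these data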;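 also: peak over basal fluorescence ratio within a 140 s kinetic read after compound addition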
M1 PAM – human M1 muscarinic receptor positive allosteric modulators, primary screen, CHO-K1 cells, Fluo-8 calcium fluorescence, 1536-well; CHO-K1 hM1, ACh EC20; 0% = ACh EC20, 100% = maximal ACh; 360,000 compounds, 0.088% hits; AID 588819, 2011; activation, % at 3 µM; in the data active = activation above about 19%, passing the limit was not always enough
Numbers stand for hits; – = inactive; · = not tested or not shown. The list is not random: actives were taken first. Their share in the collection is about 2.3%.

SMILES | CHO-K1 Ca antag | CHO-K1 Ca ag | M1 antag | CHO-K1 Ca PAM | CHRM1 agonist | M1 PAM
COc1ccc(CN2CCCC(C(=O)c3cccc(OC(C)C)c3)C2)cc1Cn1cccn1 (centres undefined) | – | – | 36.5 | – | – | –
CN1/C(=C\C(=O)c2ccco2)C(C)(C)c2ccccc21 | 39 | – | 31 | – | – | –
CCN(CC)CCCn1c2c(c(SCC(=O)Nc3cccc(C(C)=O)c3)nc1=O)CCC2 | – | – | – | – | – | –
C[C@@H](NC(=O)c1nc[nH]c1C(=O)NCC(=O)OCc1ccccc1)c1ccccc1 | – | – | 33 | – | – | –
CCN(CC)CCOc1ccccc1C(C)=O | – | – | 39.6 | – | – | –
O=C1NC2c3c(Cl)sc(Cl)c3C(=O)C2O1 (centres undefined) | – | – | – | – | – | 27.9
CC(C)(C)CC(C)(C)n1nnnc1N | – | – | – | – | – | –
CCc1cccc2cc3c(N)c(C(=O)Nc4ccc(S(=O)(=O)N5CCCC5)cc4)sc3nc12 | – | 16 | – | – | – | –
COc1ccc(C(=O)N/N=C/c2sc3ccccc3c2O)cc1 | – | – | – | – | – | –
CC(C)(C)N(Cc1ccccc1)C(=O)c1ccc(Br)o1 | – | – | – | – | – | –
O=C(Nc1ccccc1SC(=O)c1ccccc1)c1ccccc1 | – | – | – | – | – | –
COc1ccc(C(=O)CSc2nnc(CNC(=O)c3ccccc3F)n2C)cc1OC | – | – | – | – | – | –
Cc1ccc(NC(=S)NC(=O)c2ccc(Br)o2)c(C)c1 | – | 19 | – | – | – | –
O=C1CC(N2CCN(C/C=C/c3ccccc3)CC2)C(=O)N1CCc1ccccc1 (centres undefined) | – | 16 | – | – | – | –
COc1ccccc1/C=C/CN1CCCC(CO)(CCc2ccccc2)C1 (centres undefined) | – | – | – | – | – | –
CC1(C)OC(=O)C2=C(C[C@@H](C3CCCC3)O[C@H]2CCc2cccc(Cl)c2)O1 | – | – | · | – | · | ·
N#Cc1ncccc1CCc1cccc(Cl)c1 | – | – | – | – | – | –
COCc1ccc(CN2CCCCC2C(=O)Nc2ccc(Oc3ccccc3)nc2)o1 (centres undefined) | – | – | 47 | – | – | –
O=C(Nc1nc2c(s1)CN(Cc1ccccc1)CC2)C1CCC1 | – | – | 46 | – | – | –
CN(C)c1ccc(/C=C/c2nc3ccccc3c(=O)n2CCO)cc1 | – | – | – | – | 30 | –
Cc1ccc(Cn2nnc(C(=O)Nc3cccc(C)c3C)c2N)cc1 | – | – | – | – | 39 | –
CC(=O)Oc1ccccc1/C=C/c1ccc2ccccc2[n+]1C | – | – | 54 | – | – | –
O=C(C1COc2ccccc2O1)N1CCN(c2ccc(C(F)(F)F)cn2)CC1 (centres undefined) | – | 24 | – | – | – | –
Cc1nnc(SCC(=O)Nc2cc(S(C)(=O)=O)ccc2Cl)n1Cc1ccccc1 | – | – | – | – | – | –
O=C(/C=C/c1ccc(Cl)c([N+](=O)[O-])c1)Nc1cccc(NC(=O)c2ccco2)c1 | 28.0 | – | 33.8 | – | – | –
CN(C)S(=O)(=O)N1CCC(Oc2cccc(C(=O)NC3CCCCC3)c2)CC1 | – | – | – | – | – | –
O=C(c1ccc(OC2CCN(Cc3ccc(F)cc3)CC2)cc1)N1CCCC1 | – | – | – | – | – | –
Cc1cccc(C)c1NC(=O)c1cc(S(=O)(=O)N2CCc3ccccc32)cn1C | – | – | – | – | – | –

Assay outcomes deposited in PubChem by The Scripps Research Institute Molecular Screening Center.
